Here are results for four molecules from PubChem BioAssay (EPA / NIEHS).

SMILES strings stand for the structures. The source holds several records for some structures; these can differ, active in one and inactive in another. Activity calls are given as the source filed them. Rule for the calls: active = hit-call score of the fitted dose curve at least 0.9, where 1 is the maximum; inactive = score below 0.9.

Details in all cases: mRNA level, 48 h; actives raise or lower the signal
Read-out in experiment [1]: Tumor necrosis factor receptor superfamily member 6 (Homo sapiens) (UniProt P25445)
As to the kind of experiment: LTEA_HepaRG_FAS: Life Technologies and Expression Analysis (LTEA) Assay for Fas cell surface death receptor (FAS) using HepaRG (AID 2283447). The essentials: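 FAS transcript level was measured by TaqMan qRT-PCR against three housekeeping genes after 48 h chemical exposure. Cells were HepaRG, 0.5% DMSO vehicle, with a top concentration of 100 uM and half-log dilutions over eight points, in duplicate.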

Read-out in experiment [2]: Cyclin D2 (CCND2), CCND2 (gene 894)
As to the kind of experiment: LTEA_HepaRG_CCND2: Life Technologies and Expression Analysis (LTEA) Assay for Cyclin D2 (CCND2) using HepaRG (AID 2283449). The essentials:
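CCND2 transcript levels, quantified by qRT-PCR and normalised to three housekeeping genes, were fitted bidirectionally against 0.5% DMSO. HepaRG cultures were dosed 48 h in duplicate with an 8-point half-log series up to 100 uM.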

Read-out in experiment [3]: flavin-containing dimethylaniline monooxygenases 3 (FMO3), FMO3 (gene 2328)
In words: LTEA_HepaRG_FMO3: Life Technologies and Expression Analysis (LTEA) Assay for flavin-containing dimethylaniline monooxygenases 3 (FMO3) using HepaRG (AID 2283453). The gist of the method:
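Eight-point concentration-response in serum-free HepaRG cultures (top 100 uM, 0.5% DMSO, 48 h). Read-out: FMO3 mRNA level normalized to three endogenous control genes, fitted bidirectionally versus vehicle.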

Read-out in experiment [4]: Cytochrome P450 (CYP1A1), CYP1A1 (gene 1543)
In words: LTEA_HepaRG_CYP1A1: Life Technologies and Expression Analysis (LTEA) Assay for Cytochrome P450 (CYP1A1) using HepaRG (AID 2283454). The gist of the method:
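Differentiated human HepaRG cells, after 48 h plating, exposed in duplicate for 48 h in serum-free induction medium to 8 half-log concentrations up to 100 uM in 0.5% DMSO. CYP1A1 mRNA by qRT-PCR, normalized to ACTB/GAPDH/POLR2A; bidirectional fit versus DMSO.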

Read-out in experiment [5]: CFLAR gene, CFLAR (gene 8837)
As to the kind of experiment: LTEA_HepaRG_CFLAR: Life Technologies and Expression Analysis (LTEA) Assay for CFLAR gene using HepaRG (AID 2283455). The essentials: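 Transcript level by qRT-PCR (normalized to ACTB, GAPDH and POLR2A) after 48 h chemical exposure of HepaRG cells, top concentration 100 uM with half-log steps, 0.5% DMSO vehicle, duplicates; fitted bidirectionally against DMSO baseline.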

Read-out in experiment [6]: Forkhead box O1 (FOXO1), FOXO1 (gene 2308)
In words: LTEA_HepaRG_FOXO1: Life Technologies and Expression Analysis (LTEA) Assay for Forkhead box O1 (FOXO1) using HepaRG (AID 2283456). The essentials:
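FOXO1 transcript quantified by qRT-PCR after 48 h chemical exposure (top 100 uM, half-log steps, 0.5% DMSO) of HepaRG cells, housekeeping-normalized (ACTB/GAPDH/POLR2A). Changes fitted in both directions relative to vehicle.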

Read-out in experiment [7]: growth arrest and DNA damage 45 (GADD45A), GADD45A (gene 1647)
In words: LTEA_HepaRG_GADD45A: Life Technologies and Expression Analysis (LTEA) Assay for growth arrest and DNA damage 45 (GADD45A) using HepaRG (AID 2283458). The essentials:
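HepaRG, 48 h exposure, 8 conc. (top 100 uM, half-log steps), 0.5% DMSO vehicle, duplicates. Read-out: qRT-PCR mRNA level, housekeeping-normalized (ACTB/GAPDH/POLR2A). Curves fit bidirectionally vs DMSO baseline.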

Read-out in experiment [8]: Forkhead box O3 (FOXO3), FOXO3 (gene 2309)
In words: LTEA_HepaRG_FOXO3: Life Technologies and Expression Analysis (LTEA) Assay for Forkhead box O3 (FOXO3) using HepaRG (AID 2283459). The gist of the method: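 FOXO3 transcript measured by qRT-PCR (normalized to ACTB, GAPDH, POLR2A) after 48 h exposure of HepaRG cells in serum-free induction medium. Duplicates, eight half-log concentrations up to 100 uM, 0.5% DMSO; gain or loss fitted against DMSO.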

Read-out in experiment [9]: ABC Transporter (ABCB1), ABCB1 (gene 5243)
As to the kind of experiment: LTEA_HepaRG_ABCB1: Life Technologies and Expression Analysis (LTEA) Assay for ABC Transporter (ABCB1) using HepaRG (AID 2283460). The essentials: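 ABCB1 transcript level measured by TaqMan qRT-PCR against three housekeeping genes after 48 h chemical exposure of differentiated HepaRG cells. Top concentration 100 uM, half-log steps, eight points, 0.5% DMSO vehicle; bidirectional fit relative to DMSO.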

Read-out in experiment [10]: growth arrest and DNA damage 45 (GADD45B), GADD45B (gene 4616)
As to the kind of experiment: LTEA_HepaRG_GADD45B: Life Technologies and Expression Analysis (LTEA) Assay for growth arrest and DNA damage 45 (GADD45B) using HepaRG (AID 2283461). The essentials: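 Differentiated human HepaRG cells in serum-free induction medium exposed 48 h in duplicate to eight concentrations, top 100 uM, half-log steps, 0.5% DMSO. GADD45B mRNA by TaqMan qRT-PCR, normalized to ACTB, GAPDH, POLR2A; bidirectional fit versus DMSO.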

Read-out in experiment [11]: ABC Transporter (ABCC3), ABCC3 (gene 8714)
As to the kind of experiment: LTEA_HepaRG_ABCC3: Life Technologies and Expression Analysis (LTEA) Assay for ABC Transporter (ABCC3) using HepaRG (AID 2283462). The gist of the method:
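Differentiated human HepaRG cells exposed 48 h in serum-free induction medium, 0.5% DMSO vehicle, 8-point half-log series to 100 uM in duplicate. ABCC3 mRNA by qRT-PCR, normalised to ACTB, GAPDH, POLR2A; bidirectional fit vs DMSO.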

Read-out in experiment [12]: ABC Transporter (ABCB11), ABCB11 (gene 8647)
As to the kind of experiment: LTEA_HepaRG_ABCB11: Life Technologies and Expression Analysis (LTEA) Assay for ABC Transporter (ABCB11) using HepaRG (AID 2283463). The gist of the method: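 ABCB11 transcript levels quantified by TaqMan qRT-PCR against three housekeeping genes after 48 h chemical exposure of HepaRG cultures. Concentrations up to 100 uM in half-log steps, 0.5% DMSO vehicle; both induction and suppression scored.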

Read-out in experiment [13]: ABC Transporter (ABCC2), ABCC2 (gene 1244)
In words: LTEA_HepaRG_ABCC2: Life Technologies and Expression Analysis (LTEA) Assay for ABC Transporter (ABCC2) using HepaRG (AID 2283464). The essentials: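 Differentiated HepaRG cells in serum-free induction medium exposed 48 h to eight half-log concentrations up to 100 uM, 0.5% DMSO, in duplicate. ABCC2 mRNA measured by qRT-PCR (TaqMan, Fluidigm), normalized to ACTB, GAPDH and POLR2A. Fitted in both directions against DMSO.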

Read-out in experiment [14]: Broad substrate specificity ATP-binding cassette transporter ABCG2 (Homo sapiens) (UniProt Q9UNQ0)
As to the kind of experiment: LTEA_HepaRG_ABCG2: Life Technologies and Expression Analysis (LTEA) Assay for ABC Transporter (ABCG2) using HepaRG (AID 2283465). The gist of the method:
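ABCG2 transcript was quantified by TaqMan qRT-PCR against three housekeeping genes in HepaRG cells. Cells were treated in duplicate for 48 h across an 8-point half-log series up to 100 uM, with 0.5% DMSO vehicle. Gain or loss versus DMSO was fit.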

Read-out in experiment [15]: ATP-citrate lyase (ACLY), ACLY (gene 47)
As to the kind of experiment: LTEA_HepaRG_ACLY: Life Technologies and Expression Analysis (LTEA) Assay for ATP-citrate lyase (ACLY) using HepaRG (AID 2283466). The essentials:
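ACLY mRNA quantified by qRT-PCR on Fluidigm arrays against three housekeeping genes, after 48 h chemical treatment of HepaRG cells (top concentration 100 uM, half-log steps, 0.5% DMSO vehicle). Up- or down-regulation fitted relative to DMSO.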

Read-out in experiment [16]: Peroxisomal acyl-coenzyme A oxidase 1 (ACOX1) gene, ACOX1 (gene 51)
In words: LTEA_HepaRG_ACOX1: Life Technologies and Expression Analysis (LTEA) Assay for Peroxisomal acyl-coenzyme A oxidase 1 (ACOX1) gene using HepaRG (AID 2283467). The gist of the method:
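ACOX1 transcript levels were quantified by TaqMan qRT-PCR against three housekeeping genes after 48 h chemical exposure of differentiated human HepaRG cells. Exposure used eight half-log steps topping at 100 uM, 0.5% DMSO vehicle, in duplicate. Bidirectional curve fits were made relative to DMSO.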

Read-out in experiment [17]: Alkaline Phosphatase, Placental (ALPP) gene, ALPP (gene 250)
As to the kind of experiment: LTEA_HepaRG_ALPP: Life Technologies and Expression Analysis (LTEA) Assay for Alkaline Phosphatase, Placental (ALPP) gene using HepaRG (AID 2283468). The gist of the method: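 HepaRG cells plated 48 h, then exposed in duplicate for 48 h in serum-free induction medium to 8-point half-log series from 100 uM in 0.5% DMSO. ALPP mRNA by TaqMan qRT-PCR, normalized to ACTB/GAPDH/POLR2A; bidirectional fit versus DMSO.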

Read-out in experiment [18]: Bcl-2 (BAD) gene, BAD (gene 572)
As to the kind of experiment: LTEA_HepaRG_BAD: Life Technologies and Expression Analysis (LTEA) Assay for Bcl-2 (BAD) gene using HepaRG (AID 2283469). The essentials:
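Read-out: qRT-PCR of BAD mRNA, normalized to three housekeeping genes. Human HepaRG cultures got 48 h chemical exposure in 0.5% DMSO, duplicate eight-point half-log series topping at 100 uM. Gain or loss of signal fitted versus DMSO vehicle.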

Read-out in experiment [19]: Bcl-2 (BAX) gene, BAX (gene 581)
As to the kind of experiment: LTEA_HepaRG_BAX: Life Technologies and Expression Analysis (LTEA) Assay for Bcl-2 (BAX) gene using HepaRG (AID 2283470). The essentials: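 qRT-PCR read-out of BAX mRNA, normalized to three housekeeping genes, after 48 h chemical exposure of human HepaRG cells in serum-free induction medium; eight-point half-log series, top 100 uM, 0.5% DMSO vehicle; bidirectional fit versus DMSO.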

Sequence of Broad substrate specificity ATP-binding cassette transporter ABCG2 (Homo sapiens) (Q9UNQ0 whole entry, looked up): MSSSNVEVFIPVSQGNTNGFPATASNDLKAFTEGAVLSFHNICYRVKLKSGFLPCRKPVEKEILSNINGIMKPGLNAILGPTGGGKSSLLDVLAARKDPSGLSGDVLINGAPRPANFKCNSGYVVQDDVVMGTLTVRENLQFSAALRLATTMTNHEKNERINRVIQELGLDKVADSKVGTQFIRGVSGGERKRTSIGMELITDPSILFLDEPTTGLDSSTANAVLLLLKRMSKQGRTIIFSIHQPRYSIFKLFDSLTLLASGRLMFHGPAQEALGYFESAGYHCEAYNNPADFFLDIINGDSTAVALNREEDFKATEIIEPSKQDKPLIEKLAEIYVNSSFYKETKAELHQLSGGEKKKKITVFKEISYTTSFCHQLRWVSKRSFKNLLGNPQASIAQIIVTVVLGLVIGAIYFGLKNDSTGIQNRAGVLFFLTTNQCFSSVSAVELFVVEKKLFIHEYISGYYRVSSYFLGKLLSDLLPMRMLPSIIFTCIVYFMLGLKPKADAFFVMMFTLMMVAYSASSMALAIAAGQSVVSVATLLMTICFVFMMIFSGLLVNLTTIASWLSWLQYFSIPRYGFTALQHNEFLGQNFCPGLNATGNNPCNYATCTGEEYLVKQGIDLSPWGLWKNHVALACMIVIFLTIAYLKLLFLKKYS

As usually defined, the AC50 is the midpoint of the concentration-response curve, whichever way the signal moves. Turning to `C[C@]12CCC(=O)C[C@@H]1CC[C@@H]1[C@@H]2CC[C@]2(C)[C@@H](O)CC[C@@H]12`, the outcome in experiment [1], in experiment [2], in experiment [3], in [5], in experiment [6] and in experiment [8] was inactive. Moreover, the molecule was classed as inactive in [9], in experiment [10], in experiment [11], in [13], in experiment [14] and in [15]. For the same molecule, the molecule was classed as inactive in experiment [16], in experiment [17], in experiment [18] and in experiment [19]. Also, the AC50 was 35.7 µM (active) in experiment [4], 0.00162 µM (active) in experiment [7] and 50 µM (active) in [12].
For `O=C(O)C(F)(F)C(F)(F)C(F)(F)C(F)(F)C(F)(F)C(F)(F)C(F)(F)C(F)(F)C(F)(F)C(F)(F)F`, the molecule was classed as inactive in [1], in [2], in experiment [4], in [5], in [6] and in experiment [7]. Besides, the molecule was called inactive in [9], in experiment [10], in experiment [11], in experiment [13], in experiment [14] and in [15]. The outcome in experiment [16], in experiment [17], in experiment [18] and in experiment [19] was inactive. In addition, the results for the concentration at half-maximal activity (AC50) in [3], in experiment [8] and in experiment [12] were 69.1 µM (active), 47.8 µM (active) and 13.7 µM (active), respectively.
Turning to `CC(C)(C)CC(C)(C)c1ccc(O)cc1`, the molecule was called inactive in [1], in [3], in experiment [5], in experiment [6], in experiment [8] and in [9]. Besides, the outcome in experiment [10], in experiment [11], in experiment [12], in experiment [13], in [14] and in [15] was inactive. Also, the molecule was called inactive in [16], in [17], in experiment [18] and in experiment [19]. Moreover, the half-maximal activity concentration (AC50) in experiment [4] and in [7] was 81.5 µM (active) throughout.
Take `O=C(O)C(Cl)(Cl)Cl`: the molecule was classed as inactive in [1], in [2], in [3], in experiment [4], in experiment [5] and in [6]. Further, the result in experiment [7], in [8], in [9], in experiment [10], in experiment [11] and in [12] was inactive. Also, the result in experiment [13], in experiment [14], in experiment [15], in experiment [16], in [17] and in [18] was inactive. The molecule was called inactive in experiment [19]. Moreover, in [4], the AC50 is 50 µM (active).
